# Granule exo inh: LAMP-1 surface exposure blockers, TALL-104 cells – cell-based, flow cytometry, MLPCN library, primary screen; AID 651702, 2012; 360,000 tested, 0.66% active; TALL-104 LAMP-1 surface exposure; cells stimulated with thapsigargin and PMA; inhibition, % at 10 µM;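 active = inhibition above about 55%, limit read from the data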
# NadD inh: inhibitors of S. aureus NadD, primary screen, biochemical, colorimetric, uHTS | Nicotinate-nucleotide adenylyltransferase NadD (Staphylococcus aureus N315) | purified NadD enzyme, colorimetric absorbance read-out | inhibition, % at 20 µM | 360,000 tested, 0.78% active | AID 602399, 2012; in the data active = inhibition above about 26%
# Beta2AR agonist: beta2AR agonists driving receptor internalization, primary screen, cell-based, FAP fluorogen, flow cytometry | Beta-2 adrenergic receptor (Homo sapiens), P07550 | Am2.2-beta2AR cells | 340,000 tested, 0.43% active | response, % (concentration not given with the values);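 active = response above a set limit, near 3 SD of response in nonfluorescent compounds, cut at about 42% in these data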
# GRK2 aptamer HTS: compounds blocking aptamer binding on GRK2 – biochemical, human GRK2, bead flow cytometry, HTS, primary screen; Beta-adrenergic receptor kinase 1 (Homo sapiens), P25098; FAM-aptamer displacement from GRK2; inhibition of aptamer binding, % at 10 µM; 330,000 tested, 0.59% active;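 active = inhibition of aptamer binding above 40%, roughly 3 SD of noise, on plates passing a quality check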;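 also: median bead fluorescence of bound FAM aptamer so fluorescent compounds give negative values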
# Target sequence (P25098 whole entry, looked up): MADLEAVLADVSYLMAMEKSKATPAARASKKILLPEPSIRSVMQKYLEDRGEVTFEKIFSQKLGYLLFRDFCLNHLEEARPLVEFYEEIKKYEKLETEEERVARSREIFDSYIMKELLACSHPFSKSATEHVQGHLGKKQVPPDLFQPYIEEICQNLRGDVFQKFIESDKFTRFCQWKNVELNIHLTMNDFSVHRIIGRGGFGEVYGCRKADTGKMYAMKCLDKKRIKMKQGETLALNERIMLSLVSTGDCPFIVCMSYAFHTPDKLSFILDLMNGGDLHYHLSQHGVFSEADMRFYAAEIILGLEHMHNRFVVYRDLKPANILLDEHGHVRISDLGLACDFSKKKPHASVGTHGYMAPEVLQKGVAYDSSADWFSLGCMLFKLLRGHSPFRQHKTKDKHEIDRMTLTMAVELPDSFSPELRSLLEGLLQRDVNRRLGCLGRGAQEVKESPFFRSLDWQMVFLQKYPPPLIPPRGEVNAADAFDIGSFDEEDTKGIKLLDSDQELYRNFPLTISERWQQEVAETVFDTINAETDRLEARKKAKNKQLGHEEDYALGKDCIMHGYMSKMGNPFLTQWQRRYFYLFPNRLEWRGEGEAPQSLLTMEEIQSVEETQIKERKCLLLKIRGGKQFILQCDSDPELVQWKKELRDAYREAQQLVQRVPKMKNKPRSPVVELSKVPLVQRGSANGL
# PP1 inh: PP1-alpha phosphatase inhibitors, primary screen, counter-screen for PP5 inhibitor project, biochemical, fluorescence, OMFP substrate, single point. Serine/threonine-protein phosphatase PP1-alpha catalytic subunit (Homo sapiens), P62136. purified PP1alpha. inhibition, % at 6.7 µM. 320,000 tested, 0.9% active. AID 2235, 2010;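 active = inhibition above the mean inhibition of all tested compounds plus 3 SD, computed separately for each screening campaign, cut at about 15% in these data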
# Exocytosis CP01: inhibitors of lytic granule exocytosis, confirmation, TALL-104 cells, flow cytometry, Cherry Pick01; shares compounds with Granule exo inh; LAMP-1 externalization; stimulated with PMA plus thapsigargin; inhibition, % at 10 µM; 1,500 tested, 11% active; AID 651954, 2012; in the data active = inhibition above about 60%;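 also: 0% = stimulated vehicle wells and 100% = unstimulated wells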
# Active calls of the source: *; ? = inconclusive; . = no result shown. Most compounds without a hit are left out; they make up all but 2.9% or so of the library.
SMILES,Granule exo inh,NadD inh,Beta2AR agonist,GRK2 aptamer HTS,PP1 inh,Exocytosis CP01
C=CCN(c1ccccc1)S(=O)(=O)c1cccc(C(=O)NCC2CCCO2)c1 (centres undefined),0.2,3.7,2.2,0.0,-1.5,.
CC1(C(=O)N2CC3(CC(c4cccc(NC(=O)COc5ccc(Cl)cc5)c4)=NO3)C[C@@H]2C(N)=O)CC1 (some centres undefined),-9.4,3.5,7.3,3.0,1.9,.
CN(C)CCCN1C(=O)c2cccc3c([N+](=O)[O-])ccc(c23)C1=O,57.0*,-0.6,12.5,0.0,-4.8,8.7
CCOC(=O)C1(Cc2cccc(OC)c2)CCCN(C(=O)CSC)C1 (centres undefined),3.6,-3.0,5.1,4.0,-4.5,.
CN(c1ccccc1)S(=O)(=O)c1cccc(C(=O)NCCc2c[nH]c3ccccc23)c1,65.7*,-12.3,-9.2,2.0,-4.1,86.0*
O=C(NCc1ccco1)C1CCCN1C(=O)Nc1ccccc1 (centres undefined),1.5,5.6,-7.2,0.0,-2.8,.
CCCCn1nnnc1C(c1cccc2ccccc12)N1CCN(C/C=C/c2ccccc2)CC1 (centres undefined),57.5*,0.0,.,.,.,28.1
O=[N+]([O-])c1ccc2nc(/C=C/c3ccc(Cl)cc3)[nH]c2c1,91.1*,18.8,20.8,0.0,5.3,88.5*
Cc1onc(-c2ccccc2)c1C(=O)NNC(=S)NC(=O)/C=C/c1ccccc1,-3.7,13.8,6.9,0.0,14.4,.
COc1cc(OC)cc(C(=O)n2cnnc2N)c1,1.2,-1.8,-7.7,0.0,-0.8,.
Cn1nc(C(=O)OCC(=O)Nc2ccccc2[N+](=O)[O-])c2ccccc2c1=O,-2.9,9.2,-3.8,2.0,-1.6,.
Cc1nc(N2CCN(C(=O)c3ccco3)CC2)c2c3c(sc2n1)CC(C)CC3 (centres undefined),1.9,10.4,-4.9,0.0,0.5,.
COc1ccc(-c2nc(N)nc(C)c2-c2ccc(Cl)cc2)c(O)c1,61.4*,2.5,1.5,2.0,2.9,-8.9
COCCn1c(SCc2cccc(F)c2)nc2cc(C(=O)OC)ccc2c1=O,74.6*,-6.3,-2.7,0.0,.,-11.6
NC(=O)c1cnccc1C=Cc1ccccc1,64.2*,1.4,-2.5,.,.,-12.2
Clc1nssc1=Nc1ccccc1,-0.8,18.4,1.8,.,.,.
COc1ccccc1C(=O)Nc1c(C(=O)N(CCN(C)C)Cc2ccco2)oc2ccccc12,65.8*,-4.7,21.7,0.0,-0.5,1.9
O=C(OCc1ccccc1)N(CCCCN(CCCNCc1ccccc1)C(=O)OCc1ccccc1)CCCNCc1ccccc1,85.1*,13.6,39.6,.,.,98.9*
COc1ccc(Cl)cc1Nc1cc(C)nc2ccccc12,76.1*,-12.0,-18.6,1.0,-1.2,-3.7
O=C(Nc1ccccc1Cl)c1sccc1-c1ccccc1,80.8*,-7.3,-11.0,0.0,0.2,-4.6
COc1ccccc1N(CC(=O)Nc1ccc(Cc2ccncc2)cc1)S(=O)(=O)c1ccccc1,65.7*,7.2,13.4,0.0,5.5,-9.4
COC(=O)c1ccc(N2CCCCC2)c(NC(=O)c2ccco2)c1,93.0*,-6.8,1.3,1.0,7.2,-4.5
COc1ccc(-c2[nH]ncc2CN(CCO)Cc2cccs2)c(F)c1,1.1,-2.3,0.7,1.0,-1.4,.
OCC1C2c3ccccc3C(c3ccccc32)C1CO (centres undefined),7.8,0.6,-3.6,3.0,6.5,.
O=C1[C@H]2[C@@H](c3ccc(F)cc3)N3C(=O)N(c4cccc(Cl)c4)C(=O)[C@@]3(Cc3ccc(Cl)cc3)[C@H]2C(=O)N1C1CCCCC1,8.6,25.0,7.0,0.0,1.8,.
CCC(C)[C@H](NC(=O)[C@@H]1Cc2ccccc2CN1)C(=O)Nc1ccc2c(c1)OCO2 (some centres undefined),?,-2.8,19.0,2.0,5.6,.
Oc1c(CN2CCOCC2)ccc2ccccc12,86.0*,4.8,13.9,.,.,-12.3
O=C(CCN1CCc2ccccc2C(c2ccccc2)C1)c1ccc2c(c1)OCCO2 (centres undefined),95.8*,-2.4,3.5,1.0,-3.3,81.0*
